High-throughput results deposited in PubChem by National Center for Advancing Translational Sciences (NCATS).
Pf Dd2 inh = blocks in vitro growth of P. falciparum Dd2 | Potency, µM (highest dose often 28.9 µM), for inactives: top-dose activity, negative = inhibition, hits mostly inhibitors | hit rate 4.3% among 120,000 | P. falciparum Dd2 growth, SYBR Green, 72 h; active = well fitted inhibition curve with a large enough effect;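 note: plate controls were DMSO vehicle for no effect and reference drug for full effect; nearly all actives have a fitted effect of over 65% in size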
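Readout: SYBR Green fluorescence, 485 nm excitation, 535 nm emission, after ~16 h lysis at 37C. Before that, Dd2-infected red cells (2.5% hematocrit) grew 72 h with compound, 29 uM top final concentration.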
The depositor's hits bear a star; [ ] = dose if it differs, or a comment. The sample as a whole holds a higher share of hits than the screen did. Potency is the fitted concentration of half-maximal effect.

How did O=C(N1CCC(Cc2nc(C3CC3)n[nH]2)CC1)C1(c2ccccc2)CC1 do in these assays?
Pf Dd2 inh: inactive

What do the screens show for `CCC(C(=O)N1CCc2onc(-c3ccc(F)c(F)c3)c2C1)n1cccn1` (configuration not stated)?
Pf Dd2 inh: -24%

How did O=C(c1ccco1)N1CCC(F)(c2nc(-c3ccncc3)no2)CC1 do in these assays?
Pf Dd2 inh: -8%

Results for CN(C1CCCCC1)S(=O)(=O)c1ccc2c(c1)c(=O)c(C(=O)NCc1ccc(F)cc1)cn2C ?
Pf Dd2 inh: 30%

Results for COc1cccc(CN2C(=O)C3(SCC(=O)N3c3ccc(C)c(Cl)c3)c3ccccc32)c1 (configuration not stated) ?
Pf Dd2 inh: inactive

What do the screens show for `O=C(C1CC1)N1CC(Oc2ccccc2-c2nc(-c3cnccn3)no2)C1`?
Pf Dd2 inh: 7.9µM*

What do the screens show for `N#Cc1c(C(F)(F)F)cc(-c2ccc(F)cc2)nc1SCC(=O)Nc1ccccc1`?
Pf Dd2 inh: -1%

How did CCCCCNC(=O)c1ccc(CN2C(=O)NC3(CCS(=O)(=O)CC3)C2=O)cc1 do in these assays?
Pf Dd2 inh: inactive

How did CCCC(=O)N1CCC(O)(c2ccccc2)[C@H](N2CCCC2)C1 (some centres not stated) do in these assays?
Pf Dd2 inh: inactive[5.79 µM]

Results for COc1ccc(-c2cn3c(n2)sc2cc(C(=O)NCc4ccccc4OC)ccc23)cc1 ?
Pf Dd2 inh: -23%

How did Cc1cccc(N2CCN(c3nc4ccccc4c(=O)n3-c3ccc(Cl)cc3)CC2)c1C do in these assays?
Pf Dd2 inh: inactive

What do the screens show for `O=C(Nc1ccc(Cl)cc1Cl)c1cccn2cncc12`?
Pf Dd2 inh: 13µM*

How did COCCN1C(=O)[C@H]2CN(Cc3cccc(OC(F)(F)F)c3)C[C@H]2C1=O do in these assays?
Pf Dd2 inh: 11%

How did CS(=O)(=O)N1CCC(OC2CCN(C(=O)NCCc3ccccc3)CC2)CC1 do in these assays?
Pf Dd2 inh: -8%

What do the screens show for `Cc1cccc(C(=O)N2CCc3cc(CNC(=O)CSc4ccccc4)ccc32)c1`?
Pf Dd2 inh: inactive

Results for CCC(CC)C(=O)Nc1ccc([C@@H](O)[C@H]2COCC(=O)N2Cc2ccccc2)cc1 ?
Pf Dd2 inh: inactive

What do the screens show for `O=C1Nc2ccccc2CN(CC2CCCCC2)C12CCNCC2`?
Pf Dd2 inh: 11µM*

Results for O=C1CC(c2ccccc2)N(C(=O)c2cccs2)CCCCCN1 (configuration not stated) ?
Pf Dd2 inh: -7%

What do the screens show for `COc1ccc(CNC(=O)N2C[C@@H](Oc3ccccc3)C[C@@H]2C(=O)N2CCOCC2)cc1`?
Pf Dd2 inh: -3%

Results for O=C(Cc1c(F)cccc1Cl)N1CCN(c2cc(-c3ccccc3)[nH]n2)CC1 ?
Pf Dd2 inh: -2%

What do the screens show for `CC(C)c1csc(CN2CC[C@@H](c3ccc4c(c3)OCO4)[C@H](O)C2)n1`?
Pf Dd2 inh: -14%

What do the screens show for `CN(C(=O)c1ccccc1Cl)C1CCc2ccccc21` (configuration not stated)?
Pf Dd2 inh: -13%[44.1 µM]

How did Cn1cc(C(=O)NCC(=O)N2CCCCCNC(=O)CC2c2ccccc2)cn1 (configuration not stated) do in these assays?
Pf Dd2 inh: 3%

How did CC1=C[C@@H](CN2CCN(C)CC2)[C@H](C(C)C)C[C@H]1Cc1nnc(-c2ccc(N(C)C)cc2)o1 do in these assays?
Pf Dd2 inh: 4µM*

How did O=C(NC1CCN(c2cc(-c3ccc(Cl)cc3)[nH]n2)CC1)c1ccc(F)cc1F do in these assays?
Pf Dd2 inh: inactive

How did COc1ccc(C(=O)N2CC(c3nnc(-c4ccncc4)o3)C3(CCOCC3)C2)cc1F (configuration not stated) do in these assays?
Pf Dd2 inh: inactive

Results for COc1ccc(-c2ccc3c(c2)C(=O)N2CCN(C(=O)c4ccccc4)C[C@@H]2C(=O)N3)cc1 ?
Pf Dd2 inh: 5µM*

What do the screens show for `Cc1ncc2c(n1)CCCN(CC(=O)NC1CC1)C2=O`?
Pf Dd2 inh: 35%

Results for CCC(=O)N1CC(n2cc(C(=O)NCC3CC3)nn2)C1 ?
Pf Dd2 inh: -5%

What do the screens show for `Cc1ccc(NC(=O)CN2C(=O)NC3(CCCCC3)C2=O)c(C)c1`?
Pf Dd2 inh: 3%

Results for CC(C)C[C@@H]1N[C@H](C(=O)NCCOc2ccccc2)Cc2c[nH]c3cccc1c23 ?
Pf Dd2 inh: 13µM*

How did C=CCN(Cc1ccccc1OCC)C(=O)CCn1cccc1 do in these assays?
Pf Dd2 inh: -23%

What do the screens show for `CCC(C)n1c(C(C)NC(=O)OCc2ccccc2)nc2cccnc21` (configuration not stated)?
Pf Dd2 inh: inactive

Results for Cc1ccc(-c2nccn3cc(C(=O)N4CCN(c5ncccn5)CC4)nc23)cc1 ?
Pf Dd2 inh: inactive

How did CCN(CC)CCNC(=O)c1c(OCCOC)cc(=O)n2c1CCOCC2 do in these assays?
Pf Dd2 inh: -3%

How did O=C1CCN(S(=O)(=O)c2ccccc2)CCCN(C(=O)c2ccncc2)CCN1 do in these assays?
Pf Dd2 inh: -27%

Results for CC(C)NC(=O)N1CCC2(CC1)NCCc1c2[nH]c2ccccc12 ?
Pf Dd2 inh: inactive
